The sample as a whole holds a higher share of hits than the screen did.
ST2 IL33 inh = inhibitors of human ST2 (IL1RL1) binding to IL-33, primary screen, biochemical, AlphaLISA; 78,000 compounds, 2.3% hits; Interleukin-1 receptor-like 1 (Homo sapiens), Q01638; AlphaLISA ST2-Fc/biotin-IL-33 interaction, 1 h; inhibition, % for hits at 17 µM; in the data active = inhibition above about 30%
Target sequence (Q01638 whole entry, looked up): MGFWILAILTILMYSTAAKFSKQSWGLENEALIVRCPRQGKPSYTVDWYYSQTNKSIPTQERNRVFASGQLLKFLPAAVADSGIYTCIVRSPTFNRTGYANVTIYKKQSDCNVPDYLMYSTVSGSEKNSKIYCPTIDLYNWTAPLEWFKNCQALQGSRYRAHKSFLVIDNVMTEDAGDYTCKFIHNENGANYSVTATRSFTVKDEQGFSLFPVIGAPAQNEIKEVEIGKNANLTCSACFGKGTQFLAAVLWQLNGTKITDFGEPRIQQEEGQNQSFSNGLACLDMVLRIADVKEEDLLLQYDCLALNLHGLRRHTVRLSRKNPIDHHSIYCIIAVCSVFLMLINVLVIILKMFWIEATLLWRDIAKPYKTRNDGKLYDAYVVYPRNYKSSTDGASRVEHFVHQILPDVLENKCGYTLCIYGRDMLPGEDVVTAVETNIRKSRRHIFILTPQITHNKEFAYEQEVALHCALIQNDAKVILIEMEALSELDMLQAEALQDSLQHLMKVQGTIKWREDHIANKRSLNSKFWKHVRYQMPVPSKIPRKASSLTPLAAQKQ
Starred values were filed as active, the others as inactive; i = inactive.

SMILES	ST2 IL33 inh
COc1ccc2[nH]c(C(=O)N3CCCN(C)C4(CCN(C)CC4)C3)cc2c1	i
O=C(NCc1cccs1)N1CCOC(c2ccc(Cl)c(Cl)c2)C1 (configuration not stated)	i
CC1=C[C@@H](CNC(=O)c2ccco2)[C@H](C(C)C)C[C@H]1CC(=O)N(C)Cc1cccnc1	i
OC(COCc1ccc(Cl)cc1)CN1CCN(c2ccccc2)CC1 (configuration not stated)	i
O=C1NN(c2ccccc2)C(=O)/C1=C/c1ccccc1OCc1c(F)cccc1Cl	41%*
Cn1c(NCc2cc(Br)ccc2O)nc2ccccc21	i
COc1ccc(C(=O)c2c[nH]c3ccccc3c2=O)cc1	i
CCCCNS(=O)(=O)c1cc(OC)ccc1OC	i
CC1=NN(c2ccc(I)cc2)C(=O)/C1=C/c1ccc(N(C)C)cc1	38%*
C=CCNC(=O)c1cnn(-c2ccccc2)c1NC(=O)c1cccc(F)c1	i
Cc1nc2ccc(NC(=O)N3CCN(c4ccccc4)CC3)cc2nc1C	i
Cc1nc2c(N)c(Cl)c(Cl)c(N)c2[nH]1	i
COc1ccc(NC(=O)c2ccc(Br)cc2)c([N+](=O)[O-])c1	i
CSc1ccc(C(Nc2ccccn2)c2ccc3cccnc3c2O)cc1 (configuration not stated)	33%*
CCN(CC1CCN(C2CCN(C)CC2)CC1)C(=O)CCC(=O)c1ccc(OC)cc1	i
COc1cc(C=O)cc(C=O)c1O	i
COc1cc(C=O)cc(Cl)c1OCc1ccc(Br)cc1	i
Cc1ccc(-c2cc3c(nn2)-c2ccccc2C3=O)cc1	34%*
CC(=O)c1ccc(NC(=O)c2cc3cc(Br)ccc3oc2=O)cc1	39%*
COc1ccc(-c2c3c(=O)n(C)c(=O)n(C)c3cn2-c2cc(C)cc(C)c2)cc1	i
Cc1cccc(-c2nc(SC3CC(=O)N(c4ccc(C)c(Cl)c4)C3=O)n[nH]2)c1 (configuration not stated)	i
Cc1ccc(Nc2nc(-c3ccccc3)cs2)cc1	i
COc1cc(-c2cc(NC(C)C)ncn2)cc(OC)c1OC	i
COC(=O)c1ccc(Nc2nnc(C(C)(C)C)c(=O)[nH]2)cc1	i
CCN(C(=O)c1cnc2n(c1=O)CCS2)c1ccccc1	i
SMILES	ST2 IL33 inh
CC(C)NC(=O)NC[C@H]1O[C@@H](CO)[C@@H](O)[C@H]1N1CCN(c2cccc(C(F)(F)F)c2)CC1	44%*
Cc1cc(C(=O)N2CCC(N3CCCC3=O)CC2)c2cccc(C)c2n1	i
COc1ccc(C2SCCN2S(=O)(=O)c2ccc(Cl)cc2)cc1 (configuration not stated)	i
Cc1nc2ccc3nc(NC(=O)c4ccccc4Cl)sc3c2s1	i
Cc1cn(CC(=O)N2CCCC(Nc3ccc(C(C)C)cc3)C2)c(=O)[nH]c1=O (configuration not stated)	i
O=C(NC1CCCCCCC1)c1ccc2nc3ccc(Cl)cc3c(=O)n2c1	i
CC(=O)N1/C(=C/c2ccc([N+](=O)[O-])cc2)C(=O)c2ccccc21	51%*
O=c1[nH]c(/C=C\c2ccccc2Cl)c([N+](=O)[O-])c(=O)[nH]1	i
Cc1sc2nc(SCc3ccc(C(=O)NCCO)cc3)[nH]c(=O)c2c1C	i
COc1ccc([C@H]2OC[C@H]3[C@@H]2CO[C@@H]3c2ccc(OC)c(OC)c2)cc1OC	i
OCC1(Cc2ccccc2Cl)CCN(Cc2cccc(F)c2F)CC1	i
Cc1cc2c(c(=O)o1)C(c1ccccc1OCc1ccccc1Cl)C(C#N)=C(N)O2 (configuration not stated)	i
O=C(NC1CCCC1)C1C2C=CC3(CN(Cc4ccccc4Cl)C(=O)C13)O2 (configuration not stated)	i
O=C(CCn1c(=O)c2sccc2n(Cc2ccc(F)cc2)c1=O)NCc1ccccc1	i
Cc1ccc2nc(NC(=O)CNS(=O)(=O)c3cccs3)sc2c1	i
O=C1C=C(Nc2cccc(C(F)(F)F)c2)C(=O)c2ccccc21	31%*
COc1ccc(C2C(C#N)=C(N)OC3=C2C(=O)CC(c2ccccc2)C3)c(OC)c1C (configuration not stated)	i
COc1ccc(N=Cc2cccc(OC)c2O)c(OC)c1	i
COc1ccc(NC(=O)N[C@H]2CO[C@H]3[C@@H]2OC[C@H]3OC(=O)Nc2ccc(C(C)=O)cc2)cc1	i
CC1=C(C(N)=O)C(c2cccc(F)c2)n2nc(SCc3ccccc3F)nc2N1 (configuration not stated)	i
CCN(CC)c1ccc(C=C2C(=O)OC(C)(C(C)(C)C)OC2=O)cc1 (configuration not stated)	43%*
CC(C)Cn1cnc2c(N)nc3ccccc3c21	41%*
CN(C)c1ccc(C2C(=C(O)c3ccc(Cl)cc3)C(=O)C(=O)N2CCO)cc1 (configuration not stated)	i
Cc1ccc(S(=O)(=O)Nc2ccccn2)cc1C	i
Cn1c(=O)c2nc(-c3ccccc3)oc2c2ccccc21	i
SMILES	ST2 IL33 inh
CC(=O)NC(=O)c1cc2cc(Br)ccc2oc1=Nc1ccc(C#N)cc1	32%*
Cc1cc(Nc2ccccc2)nc(Nc2ccc(NC(=O)c3ccccc3Cl)cc2)n1	i
Brc1ccc2nc(-c3ccccn3)c(Nc3ccccc3)n2c1	i
COc1ccc(S(=O)(=O)Nc2cccc(Cl)c2Cl)cc1	i
O=C1/C(=C/c2ccc(Cl)c([N+](=O)[O-])c2)Sc2ccccc21	i
O=C(O)CCCNC(=O)c1cn(-c2ccccc2F)c(=O)c2ccccc12	i
Oc1cc(-c2cccc(Cl)c2)cc2c1OCCN(c1ncnc3nc[nH]c13)C2	i
CCOc1ccccc1/C=C1\N=C(c2ccc(OC)c([N+](=O)[O-])c2)OC1=O	i
O=c1c(C=NCCCO)c(CSc2ccc(Cl)cc2)[nH]n1-c1nc2ccccc2s1	i
CC(C)c1ccc(N(C(=O)CCc2ccccc2)C2C=CS(=O)(=O)C2)cc1 (configuration not stated)	i
Cc1c(NS(=O)(=O)c2ccc3c(c2)C(=O)c2ccccc2-3)c(=O)n(-c2ccccc2)n1C	i
N#C/C(=C\c1ccc(-c2cc([N+](=O)[O-])ccc2Cl)o1)c1[nH]nc(N)c1C#N	45%*
Cc1ccc(C2=NN(C(=O)CCC(=O)O)C(c3ccc(Cl)cc3)C2)cc1 (configuration not stated)	i
COc1ccc(OC)c(S(=O)(=O)Nc2cccc(Br)c2)c1	i
COc1ccc(NC(=O)CSc2nc3c(c(=O)n2-c2ccc(Cl)cc2)SCC3)cc1	i
C#CCOc1nc2c(c(=O)n(C)c(=O)n2C)n1Cc1ccccc1Cl	i
Cc1ccc(C2CC(c3ccc(F)cc3)=NN2c2ccccc2)o1 (configuration not stated)	40%*
CCc1ccccc1NC(=O)c1c(OC)cccc1OC	i
N#CC1=C(N)Oc2cc(O)ccc2C1c1ccc(Cl)c(Cl)c1 (configuration not stated)	i
COc1ccc(-c2nn(-c3ccccc3)cc2C2SCC(=O)N2Cc2ccccc2)cc1 (configuration not stated)	i
O=C1N=c2ccc(F)cc2=C1c1sc(Nc2ccc(F)cc2)nc1O	48%*
Cc1c(Cl)cccc1NC1=CC(=O)CC(C)(C)C1	i
Cc1ccc2[nH]c(=O)nc(-c3ccccc3)c2c1	i
Cc1cc(C)nc(NS(=O)(=O)c2ccc(NC(=O)c3ccc(-c4ccccc4)cc3)cc2)n1	i
COc1cc(NC(=O)CCC2CCCN(C(=O)C3=CCCCC3)C2)cc(OC)c1 (configuration not stated)	i
O=C(O)C[C@@H]1CCN(C(=O)Nc2ccccc2)C[C@@H]1CCN1CCN(c2ccc(F)cc2)CC1	69%*
Cn1cc(C(=O)NC2CCCCCC2)c2c3ccccc3n(C)c2c1=O	i
COc1ccc(-c2csc(/C(C#N)=C/c3ccccc3[N+](=O)[O-])n2)cc1	i

Compound activity from PubChem.
